Reference: PubChem BioAssay (NCI)
Compounds without any hit were thinned out: in the full panel of roughly 83,000, 20% have a hit.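 For each line, cells grew in 96-well plates with the test compound present at a single concentration for 48 hours.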 Values without a mark were called inactive. Active and inactive are the calls of the source. Rule for the calls: active = growth percent below 10; inactive = the rest.

How the values were obtained:
Test in all cases: NCI-60 one-dose screen, 48 h (100 = growth as untreated, 0 = no growth, -100 = all killed)
Conditions in all cases: 10 µM unless noted
EKVX NSCLC = system: EKVX NSCLC
SN12C renal = system: SN12C renal
UO-31 renal = system: UO-31 renal
ACHN renal = system: ACHN renal
CAKI-1 renal = system: CAKI-1 renal
A498 renal = system: A498 renal
MOLT-4 leukemia = system: MOLT-4 leukemia
SR leukemia = system: SR leukemia
CCRF-CEM leukemia = system: CCRF-CEM leukemia

Structure (SMILES)	growth (EKVX NSCLC)	growth (SN12C renal)	growth (UO-31 renal)	growth (ACHN renal)	growth (CAKI-1 renal)	growth (A498 renal)	growth (MOLT-4 leukemia)	growth (SR leukemia)	growth (CCRF-CEM leukemia)
CN(C)CCCNc1c2ccc(Cl)cc2nc2c1oc1ccccc12	-26.7% (active)	6.3% (active)	12.3%	-36.5% (active)	6.06% (active)	8.64% (active)	-1.03% (active)	-18.8% (active)	–
C#C[C@]1(O)CC[C@H]2[C@@H]3CC=C4c5sc(-c6ccc(F)cn6)nc5CC[C@]4(C)[C@H]3CC[C@@]21C	25.4%	58.7%	52.7%	–	20.6%	-24.7% (active)	–	-2.25% (active)	8.87% (active)
Clc1ccc2c(OCCCN3CCOCC3)c3oc4ccccc4c3nc2c1	34.6%	30.4%	22.2%	–	19.7%	13.6%	11.7%	11.9%	–
COc1cc2nc(-c3ccc(C)cc3)cc(OCCCNCC3CCCO3)c2cc1OC (stereo unspecified)	73.4%	57.3%	72%	65.7%	24.6%	46.9%	71.9%	41.1%	73.4%
CS(=O)(=O)c1ccc(-c2nc3ccccn3c2-c2nc3ccc([N+](=O)[O-])cc3[nH]2)cc1	91%	94.8%	77.7%	88.6%	86.2%	87.5%	90.3%	95.2%	101%
OC1CCN(CCCOc2c3ccc(Cl)cc3nc3c2oc2ccccc23)CC1	-43.4% (active)	6.58% (active)	-52.1% (active)	-50.1% (active)	-3.51% (active)	-91.3% (active)	–	-38.5% (active)	2.24% (active)
CC(C)Sc1nc(Nc2ccc(S(N)(=O)=O)cc2)c(C#N)c(-c2ccc(F)cc2)n1	50.9%	–	–	–	–	–	49.9%	-36.9% (active)	36.6%
COc1cc(-c2ccc3ncnc(NC(C)c4ccccc4)c3c2)cnc1OC (stereo unspecified)	19.5%	39.1%	19.1%	21%	16.4%	-14.9% (active)	–	43.7%	56.3%
OC1CCN(CCCOc2c3ccc(Cl)cc3nc3c2oc2ccc(Cl)cc23)CC1	34.7%	23.2%	7.4% (active)	-98.4% (active)	3.71% (active)	-7.6% (active)	0.17% (active)	-39.3% (active)	-28.8% (active)
C#C[C@]1(O)CC[C@H]2[C@@H]3CC=C4c5sc(Nc6ccc(Cl)cn6)nc5CC[C@]4(C)[C@H]3CC[C@@]21C	42.3%	79.5%	40%	53.6%	29.1%	-6.58% (active)	2.85% (active)	7.04% (active)	15.1%
Clc1ccc2c(NCCCN3CCOCC3)c3oc4ccc(Cl)cc4c3nc2c1	65.3%	40%	32.2%	–	21.6%	49.7%	–	1.24% (active)	48.9%
N#Cc1nc(-c2ccccc2)oc1S(N)(=O)=O	97.5%	49.6%	72.3%	–	63.1%	83.1%	41.4%	3.32% (active)	14.6%
Oc1c(Cl)cc(Cl)c2ccc(CN3CCCCC3)nc12	30.6%	42.9%	35.7%	29.4%	36.2%	49.9%	26.1%	18.8%	18.6%
O=C(CCN1C(=O)/C(=C/c2ccccc2F)SC1=S)N1CCOCC1	86.8%	73.9%	67.6%	62.2%	84.7%	111%	89.9%	46.7%	53.3%
CN(C)CCCOc1c2ccc(Cl)cc2nc2c1oc1ccc(Cl)cc12	31.8%	21.4%	2.96% (active)	-85.6% (active)	-12.1% (active)	-6.7% (active)	1.92% (active)	-31.1% (active)	–
Clc1ccc2c(NCCCN3CCOCC3)c3oc4ccccc4c3nc2c1	62.6%	29.9%	40.1%	19.3%	30.4%	33.7%	10.6%	8.11% (active)	32.8%

Structure (SMILES)	growth (EKVX NSCLC)	growth (SN12C renal)	growth (UO-31 renal)	growth (ACHN renal)	growth (CAKI-1 renal)	growth (A498 renal)	growth (MOLT-4 leukemia)	growth (SR leukemia)	growth (CCRF-CEM leukemia)
N/C(=N\c1nc2c(Br)cccc2s1)C(Br)Br	16.4%	18%	4.29% (active)	–	-19.6% (active)	0.53% (active)	-2.89% (active)	-24% (active)	-1.73% (active)
O=C1Nc2cc(Cl)ccc2/C1=C\c1ccc(OCc2ccc(Br)cc2F)cc1	-18.9% (active)	-70.1% (active)	-68.7% (active)	-83% (active)	-77.1% (active)	-75.8% (active)	22.7%	27.4%	12.9%
CN(C)CCCNc1c2ccc(Cl)cc2nc2c1oc1ccc(Cl)cc12	44.4%	-74.4% (active)	45.2%	-96.8% (active)	-85% (active)	37.9%	-4.89% (active)	-12.3% (active)	2.17% (active)
COc1ccc(COc2ccc(/C=C3/C(=O)Nc4cc(Cl)ccc43)cc2)cc1	95.8%	94.1%	79.4%	95.7%	88.3%	83.7%	–	109%	6.11% (active)
COc1cc2nc(-c3ccc(C(F)(F)F)cc3)cc(OCCCNCC3CCCO3)c2cc1OC (stereo unspecified)	61.5%	46.2%	35.9%	–	8.44% (active)	17.9%	14.3%	8.68% (active)	28.6%
Cc1ccc2ccc3ccc(C)nc3c2n1.Cc1ccc2ccc3ccc(C)nc3c2n1.Oc1c(Cl)cc(Cl)c2ccc(CN3CCCCC3)nc12.[Ru]	-64.9% (active)	-64.9% (active)	-89.8% (active)	–	-77.7% (active)	-88.7% (active)	-52.7% (active)	–	-47.9% (active)
O=C1Nc2ccc(Cl)cc2/C1=C/c1ccc(OCC(=O)c2ccc(Br)cc2)cc1	81.6%	93.5%	73.4%	88.4%	76.1%	107%	95.6%	103%	102%
CN(C)c1ccc(/C=c2\sc3nc4ccccc4n3c2=O)cc1	87%	99.2%	92.2%	98%	93.3%	85.1%	–	99.7%	13.8%
Cc1nc(-c2cc3ccccc3oc2=O)ccc1C(=O)/C=C/c1ccccn1	84.3%	47.5%	58%	–	60.6%	89.2%	–	-12.6% (active)	6.22% (active)
CN(C)CCCNc1c2ccccc2nc2c1oc1ccc(Cl)cc12	43.5%	26.6%	39.5%	–	21.4%	7.63% (active)	3.74% (active)	-30.8% (active)	24.1%
Cc1nc(-c2cc3ccccc3oc2=O)ccc1C(=O)/C=C/c1ccc(N2CCOCC2)cc1	86.6%	83.8%	83.9%	70.9%	65.1%	75.2%	66.1%	26%	72.4%
c1ccc(CNc2ncnc3ccc(-c4cnc5[nH]ncc5c4)cc23)cc1	46.6%	56.6%	35%	–	36.3%	-8.94% (active)	–	–	73.1%
Nc1ncc(-c2ccc3ncnc(N4CCc5cc(F)c(Cl)cc54)c3c2)cc1CO	-15.8% (active)	14.7%	6.11% (active)	5.95% (active)	2.97% (active)	-64% (active)	-14.6% (active)	-6.6% (active)	6.14% (active)
CCC/C=C/C=C/C(=O)N[C@@H](Cc1cc(F)cc(F)c1)C(=O)N[C@@H]1C(=O)N2CCC[C@H]2C(=O)N2CCCC[C@H]2C(=O)N[C@@H](C)C(=O)N2C[C@H](C)C[C@H]2C(=O)O[C@H]1C	32.1%	20.3%	29.7%	23.1%	11.5%	3.26% (active)	34.7%	27.1%	28.9%
OC1CCc2c(-c3ccc4ncnc(N5CCc6cc(F)c(Cl)cc65)c4c3)cncc21 (stereo unspecified)	27.1%	39.3%	19%	18.6%	22.5%	-13.1% (active)	21.9%	47.9%	40.3%
